We go through five compounds from PubChem BioAssay (NCATS).

Assay [1] can be described thus: NS1 protein of Zika virus - qHTS assay to identify small molecule inhibitors in human HEK 293 cells (AID 1347053). Also: nearly all actives have a fitted effect of over 55% in size. Also: potency is read from the fitted curve at half-maximal effect. In short, it runs like this:
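Inhibition of NS1 expression was scored in HEK 293 cells given compound 1 h ahead of MR766 virus (MOI = 0.5). Following 24 h at 37 C, two anti-NS1 antibodies generated a TR-FRET signal, scaled between uninfected and infected controls.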
Background: Quantitative high-throughput screening tests each substance at several concentrations.

The target of assay [2] is T1, Tyrosine-protein phosphatase non-receptor type substrate 1 (Homo sapiens) + Leukocyte surface antigen CD47 (Homo sapiens) (UniProt P78324+Q08722). The assay can be described thus: CD47-SIRPalpha protein protein interaction - LANCE assay qHTS validation (AID 1347057; active = well fitted curve in the direction sought with a large enough effect in the signal ratio, with a control signal flat, not every such curve was filed as active; the % refers to the signal ratio; also: series mostly up to about 38 µM). Put shortly: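 First, His-tagged CD47 and Eu-labelled anti-His antibody met the compound for 30 min; next, site-specifically biotinylated SIRPalpha was added for 30 min; finally streptavidin-APC was added before reading the TR-FRET ratio.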
In general terms: Time-resolved FRET reads energy transfer from a long-lived donor to a nearby acceptor.

Assay [3] concerns the target T1, Tyrosine-protein phosphatase non-receptor type substrate 1 (Homo sapiens) + Leukocyte surface antigen CD47 (Homo sapiens). The assay can be described thus: CD47-SIRPalpha protein protein interaction - HTRF assay qHTS validation (AID 1347058; active = well fitted curve in the direction sought with a large enough effect in the signal ratio, not every such curve was filed as active; the % refers to the signal ratio;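 also: recombinant soluble extracellular CD47 with His tag and biotinylated SIRPalpha domains; series mostly up to about 38 µM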). In short, it runs like this: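 TR-FRET read (Ch1/Ch2 ratio) of soluble extracellular CD47 and Avi-biotinylated SIRPalpha domains in PBS pH 7.4 with 0.05% IGEPAL; 7-point compound titration. Sequential 30 min room-temperature steps; non-biotinylated SIRPalpha as control inhibitor.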

The target is the same in assay [4]. The assay can be described thus: CD47-SIRPalpha protein protein interaction - Alpha assay qHTS validation (AID 1347059).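 Also: bead proximity luminescence from CD47 binding SIRPalpha after compound preincubation with SIRPalpha.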 Also: potency is read from the fitted curve at half-maximal effect. Put shortly:
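Binding is measured by AlphaScreen proximity: Ni-NTA acceptor beads capture His-CD47, streptavidin donor beads capture biotin-SIRPalpha. Each of three additions (SIRPalpha with compound, CD47, beads) incubates 30 min at room temperature protected from light.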

Assay [5] can be described thus: qHTS of pediatric cancer cell lines to identify multiple opportunities for drug repurposing: Primary screen for DAOY cells (AID 1347090). Also: nearly all actives have a fitted effect of over 55% in size. Also: potency is read from the fitted curve at half-maximal effect. Put shortly: (§1)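 Cell viability, CellTiter-Glo luminescence; 500-1,000 cells/well, 8- or 11-point titration, 48 h compound exposure at 37 degrees C, 5% CO2. Controls: DMSO neutral, bortezomib 2.3 µM final as positive.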
Assay [6] can be described thus: qHTS of pediatric cancer cell lines to identify multiple opportunities for drug repurposing: Primary screen for SJ-GBM2 cells (AID 1347091). Also: potency is read from the fitted curve at half-maximal effect. Put shortly: as §1
Assay [7] is described as follows: qHTS of pediatric cancer cell lines to identify multiple opportunities for drug repurposing: Primary screen for A673 cells (AID 1347092). Also: nearly all actives have a fitted effect of over 45% in size. Also: potency is read from the fitted curve at half-maximal effect. In short, it runs like this:
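48 h compound exposure, A673, 500-1,000 cells/well, 37 degrees C/5% CO2. MIPE: 11-point, 0.78 nM-46 µM; NPC: 8-point, 0.59 nM-46 µM (final). Readout CellTiter-Glo luminescence after 15 min RT.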

Assay [8] in a line: qHTS of pediatric cancer cell lines to identify multiple opportunities for drug repurposing: Primary screen for SK-N-MC cells (AID 1347093). Also: potency is read from the fitted curve at half-maximal effect. Put shortly: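 Metabolically active cells were quantified by ATP-dependent luminescence (CellTiter-Glo, 15 min at room temperature) following 48 h treatment. Cells had been plated at 500-1,000 per well and settled for 5 h beforehand.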
A short description of assay [9]: qHTS of pediatric cancer cell lines to identify multiple opportunities for drug repurposing: Primary screen for BT-37 cells (AID 1347094). Also: potency is read from the fitted curve at half-maximal effect. In short, it runs like this: (§2)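 Phenotypic viability qHTS, 48 h compound exposure, CellTiter-Glo luminescence read-out; multi-concentration dosing so that potency and efficacy derive directly from the primary screen's curves.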

A short description of assay [10]: qHTS of pediatric cancer cell lines to identify multiple opportunities for drug repurposing: Primary screen for NB-EBc1 cells (AID 1347095). Also: potency is read from the fitted curve at half-maximal effect. In short, it runs like this: as §2
Assay [11] is described as follows: qHTS of pediatric cancer cell lines to identify multiple opportunities for drug repurposing: Primary screen for U-2 OS cells (AID 1347096). Also: nearly all actives have a fitted effect of over 50% in size. Also: potency is read from the fitted curve at half-maximal effect. In short, it runs like this: (§3)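 Cells (500-1,000/well) rested 5 h, then received compounds for 48 h; metabolically active cells were measured by CellTiter-Glo luminescence. Final concentrations spanned up to 46 µM (MIPE, 11-point) or 0.59 nM-46 µM (NPC, 8-point) in primary screens, 11-point in follow-ups.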

Assay [12] in a line: qHTS of pediatric cancer cell lines to identify multiple opportunities for drug repurposing: Primary screen for Saos-2 cells (AID 1347097). Also: nearly all actives have a fitted effect of over 40% in size. Also: potency is read from the fitted curve at half-maximal effect. In short, it runs like this:
as §2

Assay [13] is described as follows: qHTS of pediatric cancer cell lines to identify multiple opportunities for drug repurposing: Primary screen for SK-N-SH cells (AID 1347098). Also: nearly all actives have a fitted effect of over 65% in size. Also: potency is read from the fitted curve at half-maximal effect. In short, it runs like this:
as §3

The nature of assay [14]: qHTS of pediatric cancer cell lines to identify multiple opportunities for drug repurposing: Primary screen for NB1643 cells (AID 1347099). Also: nearly all actives have a fitted effect of over 50% in size. Also: potency is read from the fitted curve at half-maximal effect. Put shortly: as §2
Assay [15] is described as follows: qHTS of pediatric cancer cell lines to identify multiple opportunities for drug repurposing: Primary screen for LAN-5 cells (AID 1347100). Also: potency is read from the fitted curve at half-maximal effect. In short, it runs like this:
as §3

Assay [16] is described as follows: qHTS of pediatric cancer cell lines to identify multiple opportunities for drug repurposing: Primary screen for BT-12 cells (AID 1347101). Also: nearly all actives have a fitted effect of over 25% in size. Also: potency is read from the fitted curve at half-maximal effect. Put shortly:
as §3

The target in assay [17] is Atrial natriuretic peptide receptor 2 (Homo sapiens) (UniProt P20594). The assay can be described thus: Natriuretic polypeptide receptor (hNpr2) antagonism - Pilot subtype selectivity assay (AID 1347050; calls by dose curve). In short, it runs like this: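 Pilot selectivity screen against hNpr2: HEK293 cGMP-sensor cells are treated with LOPAC1280 compounds, then with hNppC peptide at 1 nM final. The cGMP-driven luminescence change over 20 min at room temperature is the read-out.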

Assay [18] deals with Parathyroid hormone/parathyroid hormone-related peptide receptor (Homo sapiens) (UniProt Q03431). The assay can be described thus: qHTS for PTHR1 Agonists: Optimization Screen against the NCGC LOPAC library (AID 1347079).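 Also: GloSensor cAMP luminescence in HEK-293 GP2 cells expressing human PTHR1 with IBMX.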 Put shortly:
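Compounds were tested across a qHTS titration. PTHR1-expressing GP2 cells report cAMP rises via GloSensor luminescence after 1 hr compound exposure at 37C with IBMX present.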

Assay [19] can be described thus: qHTS of pediatric cancer cell lines to identify multiple opportunities for drug repurposing: Primary screen for TC32 cells (AID 1347089). Also: nearly all actives have a fitted effect of over 60% in size. Put shortly:
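In the primary qHTS, MIPE compounds were tested at 11 concentrations (0.78 nM to 46 µM) and NPC compounds at 8 (0.59 nM to 46 µM) on TC32 cells for 48 h. CellTiter-Glo luminescence gave viability.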

Molecules are shown by their SMILES. “And” between values parts separate entries of the source, which are not always exact repeats. Identical values can stand only once. Records with an inconclusive call do not appear. The source made the active and inactive calls. Unless noted, calls follow the shape of the dose curve; as a rule, active = well fitted curve in the direction sought with a large enough effect; inconclusive = small, poorly fitted or top-dose-only effect, or another doubt; inactive = no such curve, though single readings can be large; an effect the other way counts as inactive or inconclusive.

T1 sequence (P78324 whole entry, looked up): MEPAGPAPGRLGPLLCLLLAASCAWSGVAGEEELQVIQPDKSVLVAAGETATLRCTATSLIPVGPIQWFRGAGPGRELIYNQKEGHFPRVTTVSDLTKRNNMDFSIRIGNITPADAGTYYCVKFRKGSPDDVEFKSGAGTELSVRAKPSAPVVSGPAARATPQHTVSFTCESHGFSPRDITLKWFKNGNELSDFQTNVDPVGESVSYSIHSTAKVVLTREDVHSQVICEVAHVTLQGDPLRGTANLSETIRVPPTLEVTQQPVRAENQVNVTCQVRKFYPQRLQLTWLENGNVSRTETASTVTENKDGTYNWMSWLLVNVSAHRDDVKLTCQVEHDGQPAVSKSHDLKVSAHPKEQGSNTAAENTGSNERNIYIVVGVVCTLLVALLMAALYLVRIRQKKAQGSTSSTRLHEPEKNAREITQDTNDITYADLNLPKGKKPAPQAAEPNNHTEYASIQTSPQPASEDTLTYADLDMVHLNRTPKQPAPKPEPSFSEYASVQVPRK
T1 sequence (Q08722 whole entry, looked up): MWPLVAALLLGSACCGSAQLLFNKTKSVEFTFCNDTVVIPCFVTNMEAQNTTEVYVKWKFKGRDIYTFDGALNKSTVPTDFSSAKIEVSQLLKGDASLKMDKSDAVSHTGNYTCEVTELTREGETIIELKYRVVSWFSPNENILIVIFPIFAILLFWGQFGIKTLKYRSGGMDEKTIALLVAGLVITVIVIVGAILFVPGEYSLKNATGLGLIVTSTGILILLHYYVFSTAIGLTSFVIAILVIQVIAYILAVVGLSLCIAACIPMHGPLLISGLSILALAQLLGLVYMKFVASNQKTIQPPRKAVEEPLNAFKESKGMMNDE
Sequence of Parathyroid hormone/parathyroid hormone-related peptide receptor (Homo sapiens) (Q03431 whole entry, looked up): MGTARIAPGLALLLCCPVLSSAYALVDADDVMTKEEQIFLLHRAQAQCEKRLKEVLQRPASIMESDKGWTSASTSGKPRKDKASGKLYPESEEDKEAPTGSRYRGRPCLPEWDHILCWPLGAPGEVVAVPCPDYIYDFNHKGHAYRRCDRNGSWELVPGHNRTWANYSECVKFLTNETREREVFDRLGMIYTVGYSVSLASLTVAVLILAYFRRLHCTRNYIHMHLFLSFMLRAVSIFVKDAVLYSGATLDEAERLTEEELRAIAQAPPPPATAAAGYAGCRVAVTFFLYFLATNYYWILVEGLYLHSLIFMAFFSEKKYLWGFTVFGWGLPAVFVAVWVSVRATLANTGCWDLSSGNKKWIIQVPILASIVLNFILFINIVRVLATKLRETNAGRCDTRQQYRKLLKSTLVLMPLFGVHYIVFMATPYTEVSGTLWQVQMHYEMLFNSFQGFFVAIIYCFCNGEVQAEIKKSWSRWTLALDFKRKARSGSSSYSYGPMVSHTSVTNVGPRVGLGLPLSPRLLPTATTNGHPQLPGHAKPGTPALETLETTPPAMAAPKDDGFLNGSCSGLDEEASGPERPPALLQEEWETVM
Sequence of Atrial natriuretic peptide receptor 2 (Homo sapiens) (P20594 whole entry, looked up): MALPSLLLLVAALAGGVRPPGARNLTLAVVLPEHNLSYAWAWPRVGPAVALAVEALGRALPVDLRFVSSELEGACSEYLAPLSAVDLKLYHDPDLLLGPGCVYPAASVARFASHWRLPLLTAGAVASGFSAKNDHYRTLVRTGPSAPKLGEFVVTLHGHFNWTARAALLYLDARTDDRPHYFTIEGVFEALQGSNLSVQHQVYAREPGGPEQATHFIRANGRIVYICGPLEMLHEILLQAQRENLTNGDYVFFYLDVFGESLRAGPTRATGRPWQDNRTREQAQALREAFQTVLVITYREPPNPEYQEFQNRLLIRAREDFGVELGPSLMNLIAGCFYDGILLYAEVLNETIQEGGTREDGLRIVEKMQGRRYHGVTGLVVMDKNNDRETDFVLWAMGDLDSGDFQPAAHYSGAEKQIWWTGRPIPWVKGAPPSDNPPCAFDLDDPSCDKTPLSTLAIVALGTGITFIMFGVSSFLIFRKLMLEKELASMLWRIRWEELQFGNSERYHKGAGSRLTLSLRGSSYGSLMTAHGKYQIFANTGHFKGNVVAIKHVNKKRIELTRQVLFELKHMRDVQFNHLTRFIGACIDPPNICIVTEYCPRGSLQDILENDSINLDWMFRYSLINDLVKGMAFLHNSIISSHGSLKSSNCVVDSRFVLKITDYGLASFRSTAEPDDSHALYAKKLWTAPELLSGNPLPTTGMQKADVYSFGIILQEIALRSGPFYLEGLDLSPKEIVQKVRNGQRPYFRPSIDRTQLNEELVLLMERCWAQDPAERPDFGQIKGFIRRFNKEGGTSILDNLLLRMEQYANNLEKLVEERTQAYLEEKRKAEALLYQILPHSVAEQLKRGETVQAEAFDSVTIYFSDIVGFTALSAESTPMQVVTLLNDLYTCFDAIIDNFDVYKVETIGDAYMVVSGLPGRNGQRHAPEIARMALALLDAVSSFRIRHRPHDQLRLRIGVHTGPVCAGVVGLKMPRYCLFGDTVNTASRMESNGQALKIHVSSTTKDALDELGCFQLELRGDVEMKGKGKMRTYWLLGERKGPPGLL

Consider `CC(=O)OCC(CCn1cnc2cnc(N)nc21)COC(C)=O`, for which the Potency entry in [1], in [4], in [5], in [6], in [7] and in [8] was “inactive” each time. For the same compound, the Potency result in assay [9], in assay [10], in [11], in assay [12], in assay [13] and in assay [14] was “inactive” in each case. In addition, the Potency entry in assay [15] and in [16] was “inactive” in each case. Further, the outcome in assay [2] and in assay [3] was inactive.

Turning to `CN(CCOc1ccc(NS(C)(=O)=O)cc1)CCc1ccc(NS(C)(=O)=O)cc1`, the Potency result in assay [1], in assay [4], in assay [5], in assay [6], in assay [7] and in assay [8] was “inactive” throughout. Further, the Potency result in [9], in [10], in [11], in [12], in [13] and in [14] was “inactive” throughout. In addition, the Potency entry in assay [15] and in assay [16] was “inactive” throughout. Moreover, the outcome in [2] and in assay [3] was inactive.

Regarding `Cn1c(=O)c2c(ncn2C)n(C)c1=O`, the Potency entry in assay [17], in assay [1], in assay [18], in assay [19], in assay [5] and in [6] was “inactive” in each case. The Potency result in assay [7], in assay [8], in assay [9], in [10], in assay [11] and in [12] was “inactive” in each case. In addition, the Potency entry in [13], in assay [14], in assay [15] and in [16] was “inactive” in each case.

Regarding `O=C1c2c(O)ccc(O)c2C(=O)c2c(NCCNCCO)ccc(NCCNCCO)c21`, the Potency is 833 nM (active) in assay [1]; 826 nM (active) in assay [4]; 2.96 µM (active) and 2.66 µM (active) in assay [5]; 332 nM (active) and 422 nM (active) in assay [6]; 590 nM (active) and 168 nM (active) in assay [7]; 235 nM (active) and 1 nM (active) in assay [8]. For the same compound, the Potency was 243 nM (active) and 38.9 nM (active) in assay [9]; 74.3 nM (active) and 59.6 nM (active) in assay [10]; 18.7 µM (active) and 10.6 µM (active) in assay [11]; 1.66 µM (active) and 1.68 µM (active) in [12]; 383 nM (active) and 486 nM (active) in assay [13]; 469 nM (active) and 668 nM (active) in [14]. The Potency in [15] is 83.3 nM (active); in assay [16] it was 1.72 µM (active) and 490 nM (active). Further, the Potency result in assay [18] was “inactive”.

`CC(C)(C)C(=O)Oc1ccc(S(=O)(=O)Nc2ccccc2C(=O)NCC(=O)O)cc1`: the Potency entry in assay [1], in assay [4], in [6], in [7], in assay [8] and in assay [9] was “inactive” in each case. The Potency entry in assay [10], in assay [11], in assay [12], in assay [13], in assay [14] and in [15] was “inactive” in each case. The Potency entry in assay [16] is “inactive”. In addition, the outcome in assay [2] and in assay [3] was inactive.
